Data: PubChem BioAssay (NCI)
Several values for one entry are separate records, joined by “and”; a condition that tells them apart may be missing. Equal values may be shown once. The panel holds about 79,000 compounds, 15% with a hit somewhere; the sample as a whole holds those more often. The source holds several records for some structures; these can differ, active in one and inactive in another. Activity calls are given as the source filed them. Rule as the data show it: active = growth inhibition above about 70%; inactive = the rest.

What was measured:
[1] = NCI Yeast Anticancer Drug Screen. Data for the rad50 strain (AID 155);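 also: 0% = growth of vehicle-only cultures of the same strain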; conditions: S. cerevisiae rad50 strain growth inhibition, stronger effect = higher value
How it was run: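 DNA repair mutant yeast, compound exposure, growth read-out; inhibition is taken relative to vehicle.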

[2] = NCI Yeast Anticancer Drug Screen. Data for the mec2-1 strain (AID 157); conditions: S. cerevisiae mec2-1 strain, stronger effect = higher value
How it was run: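 Yeast mec2-1 mutant treated with compound. Readout: growth inhibition vs vehicle controls.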

[3] = NCI Yeast Anticancer Drug Screen. Data for the sgs1 mgt1 strain (AID 161);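 also: 0% = growth of cultures given vehicle only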; conditions: S. cerevisiae sgs1 mgt1 strain, stronger effect = higher value
How it was run: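 Inhibition of yeast growth, normalised to vehicle-treated controls, is reported for a strain bearing genetic alterations in DNA damage repair.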

[4] = NCI Yeast Anticancer Drug Screen. Data for the cln2 rad14 strain (AID 165);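 also: 0% = growth equal to vehicle treated cultures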; conditions: S. cerevisiae cln2 rad14 strain, stronger effect = higher value
How it was run: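 cln2 rad14 yeast strain; compound exposure; growth inhibition read vs vehicle controls.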

[5] = NCI Yeast Anticancer Drug Screen. Data for the bub3 strain (AID 167); conditions: S. cerevisiae bub3 mutant strain, stronger effect = higher value
How it was run: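 In this screen, a yeast mutant lacking normal mitotic checkpoint function is challenged with compound. Relative growth versus vehicle gives the inhibition value.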

[6] = NCI Yeast Anticancer Drug Screen. Data for the mlh1 rad18 strain (AID 175); conditions: S. cerevisiae mlh1 rad18 strain growth inhibition, stronger effect = higher value
How it was run: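 Yeast w/ defined DNA-repair lesions; compound exposure; growth vs vehicle controls → % inhibition.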

[7] = at 5.0 µM (retest, dose inferred, filed as 0.5)
[8] = at 50.0 µM (retest, dose inferred, filed as 5.0)

Row | SMILES | growth inhibition [1, 7] | growth inhibition [1, 8] | growth inhibition ([1]; at 50.0 µM) | growth inhibition [2, 7] | growth inhibition [2, 8] | growth inhibition ([2]; at 50.0 µM) | growth inhibition [3, 7] | growth inhibition [3, 8] | growth inhibition ([3]; at 50.0 µM) | growth inhibition [4, 7] | growth inhibition [4, 8] | growth inhibition ([4]; at 50.0 µM) | growth inhibition [5, 7] | growth inhibition [5, 8] | growth inhibition ([5]; at 50.0 µM) | growth inhibition [6, 7] | growth inhibition [6, 8] | growth inhibition ([6]; at 50.0 µM)
1 | C=C1C(=O)C23OC2C1CCC(=O)C1(C)CC[C@H](OC(C)=O)C(C)(C)[C@H]1CC3=O (stereo not given in full) | 96% (active) | -2% (inactive) | 99.2% (active) | 98% (active) | 1% (inactive) | 99.5% (active) | 98% (active) | 0% (inactive) | 99.5% (active) | 95% (active) | -1% (inactive) | 99% (active) | 98% (active) | -1% (inactive) | 99% (active) | 98% (active) | -1% (inactive) | 99.2% (active)
2 | CC(=O)Nc1ccc(S(=O)(=O)N/N=C/c2ccc(C)cc2)cc1 | 7% (inactive) | 8% (inactive) | -3.15% (inactive) | 8% (inactive) | 1% (inactive) | -17.6% (inactive) | 15% (inactive) | 6% (inactive) | 7.45% (inactive) | 8% (inactive) | 1% (inactive) | 64.5% (inactive) | 26% (inactive) | -1% (inactive) | -38.6% (inactive) | 28% (inactive) | 7% (inactive) | -12.4% (inactive)
3 | O/N=C(\CC(O)(C(F)(F)F)C(F)(F)F)c1cccc(Cl)c1 | 13% (inactive) | 80% (active) | 91% (active) | 17% (inactive) | 98% (active) | 93.6% (active) | 10% (inactive) | 97% (active) | 92.8% (active) | 8% (inactive) | 95% (active) | 89% (active) | 14% (inactive) | 97% (active) | 90.5% (active) | 26% (inactive) | 97% (active) | 89.3% (active)
4 | CC1(C)CC(=O)C2=C(C1)OC1=C(CC(C)(C)CC1=O)C2c1ccccc1Cl (stereo not given) | 19% (inactive) | 16% (inactive) | -5.65% (inactive) | 12% (inactive) | 13% (inactive) | -7.45% (inactive) | 8% (inactive) | 10% (inactive) | -1.9% (inactive) | 37% (inactive) | 33% (inactive) | 5.45% (inactive) | -11% (inactive) | -10% (inactive) | 13.2% (inactive) | 17% (inactive) | 17% (inactive) | -15.2% (inactive)
5 | Nc1ccc2c(n1)NCC/C2=N\Nc1ccccc1 | 1% (inactive) | 72% (active) | 90.5% (active) | -2% (inactive) | 60% (inactive) | 78.3% (active) | -4% (inactive) | 69% (inactive) | 79% (active) | -2% (inactive) | 23% (inactive) | 60.9% (inactive) | -5% (inactive) | 91% (active) | 87.8% (active) | 0% (inactive) | 92% (active) | 98% (active)
6 | CN1C(c2ccccc2)CC(=NO)CC1c1ccccc1 (stereo not given) | 18% (inactive) | 58% (inactive) | 24.6% (inactive) and 93.9% (active) | 1% (inactive) | 45% (inactive) | 6.35% (inactive) and 27.3% (inactive) | 6% (inactive) | 58% (inactive) | 3.9% (inactive) and 82.2% (active) | -12% (inactive) | 20% (inactive) | 5.8% (inactive) and 32.3% (inactive) | 7% (inactive) | 23% (inactive) | -7.15% (inactive) and 62% (inactive) | -1% (inactive) | 41% (inactive) | 30.4% (inactive) and 85.2% (active)
7 | O=C(O)CSCc1ccc(Cl)cc1 | -2% (inactive) | 1% (inactive) | 3.7% (inactive) | 2% (inactive) | -3% (inactive) | -32.9% (inactive) | 2% (inactive) | 1% (inactive) | -9.3% (inactive) | 0% (inactive) | -7% (inactive) | 29.3% (inactive) | 2% (inactive) | 4% (inactive) | 6.1% (inactive) | -1% (inactive) | -3% (inactive) | -6.45% (inactive)
8 | Cc1noc(-c2ccc([N+](=O)[O-])o2)n1 | 6% (inactive) | 85% (active) | 93.5% (active) | -1% (inactive) | 82% (active) | 52.1% (inactive) | 5% (inactive) | 87% (active) | 74.6% (active) | -6% (inactive) | 57% (inactive) | 57.9% (inactive) | 2% (inactive) | 80% (active) | 63.9% (inactive) | 24% (inactive) | 94% (active) | 87.8% (active)
9 | CCCCCCCCCCCCCC1=NCC(c2ccc3ccccc3c2)O1 (stereo not given) | -4% (inactive) | -13% (inactive) | -1.9% (inactive) | -4% (inactive) | -2% (inactive) | 4.95% (inactive) | -4% (inactive) | -23% (inactive) | -12.6% (inactive) | -6% (inactive) | -27% (inactive) | 10.3% (inactive) | 1% (inactive) | -6% (inactive) | -4.7% (inactive) | -2% (inactive) | -6% (inactive) | -1.95% (inactive)
10 | Cc1nnc(S(=O)(=O)c2ccc(N=Nc3c(N)nc(N)nc3N)cc2)s1 | 6% (inactive) | 20% (inactive) | -5.45% (inactive) | 8% (inactive) | -5% (inactive) | -13.2% (inactive) | -8% (inactive) | -9% (inactive) | -9.15% (inactive) | 9% (inactive) | 4% (inactive) | 68.4% (inactive) | -1% (inactive) | 7% (inactive) | -23.5% (inactive) | 11% (inactive) | 7% (inactive) | 6.4% (inactive)
11 | O=C(NN1CCOC1=O)OCCCl | -2% (inactive) | 2% (inactive) | 24.7% (inactive) | -1% (inactive) | -6% (inactive) | 18.7% (inactive) | -8% (inactive) | -7% (inactive) | 34.6% (inactive) | 9% (inactive) | 0% (inactive) | 24.6% (inactive) | 6% (inactive) | 2% (inactive) | -16.1% (inactive) | -1% (inactive) | 1% (inactive) | 73.5% (active)
12 | CCN(CC)c1ccc(/C=C/c2ccnc3ccccc23)cc1 | -11% (inactive) and 0% (inactive) | 95% (active) and 98% (active) | 99% (active) and 98.3% (active) | -3% (inactive) and 1% (inactive) | 98% (active) and 99% (active) | 99% (active) and 97.8% (active) | 4% (inactive) and -3% (inactive) | 94% (active) and 98% (active) | 99.1% (active) and 98.5% (active) | -10% (inactive) and 7% (inactive) | 97% (active) and 98% (active) | 98.6% (active) and 97.5% (active) | 28% (inactive) and -4% (inactive) | 98% (active) and 99% (active) | 98.7% (active) and 98.3% (active) | 17% (inactive) and 16% (inactive) | 97% (active) and 98% (active) | 98.3% (active) and 97.4% (active)
13 | O=C(CCC(=O)OCCOc1ccccc1)OCCOc1ccccc1 | 10% (inactive) | -1% (inactive) | -3.5% (inactive) | -16% (inactive) | -13% (inactive) | -4.7% (inactive) | 17% (inactive) | 3% (inactive) | -6.4% (inactive) | 7% (inactive) | 20% (inactive) | 21.6% (inactive) | 1% (inactive) | 7% (inactive) | -4% (inactive) | 6% (inactive) | 30% (inactive) | -1.75% (inactive)
14 | CCCCCCC(CCCCCCCCCCC(=O)OCC(CC)CC)OC(=O)CC (stereo not given) | -4% (inactive) | -4% (inactive) | 21.2% (inactive) | -3% (inactive) | -6% (inactive) | 7.9% (inactive) | -4% (inactive) | -23% (inactive) | 7.4% (inactive) | -2% (inactive) | -13% (inactive) | 21.4% (inactive) | -3% (inactive) | -5% (inactive) | -6.9% (inactive) | -3% (inactive) | -6% (inactive) | 39.5% (inactive)
15 | COc1ccc(NC(=O)C(=O)NO)c(OC)c1 | 19% (inactive) | 94% (active) | 90.8% (active) | -2% (inactive) | 96% (active) | 91.1% (active) | 9% (inactive) | 94% (active) | 91% (active) | -10% (inactive) | 94% (active) | 87.9% (active) | 4% (inactive) | 93% (active) | 91.2% (active) | -28% (inactive) | 95% (active) | 87.9% (active)
